Experiment [1] has as its system Human papillomavirus type 1a protein E7 (residues 44-93). Briefly: HPV1a E7 fragment binders on microarrays, primary screen, biochemical, small-molecule microarray, residues 44-93, 635 nm fluorescence (AID 1108).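 Note: E7 fragment applied at 1 µg/mL in TBST for 1 h at 4 C; score combines spot fluorescence with its signal to noise ratio.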 Particulars: small-molecule microarray binding, fluorescence 635 nm; higher = more signal.
Experiment [2] is described as follows: modulators of HCV replicon luciferase signal, primary screen, HCV replication inhibitor project, Huh7 cells, luciferase reporter (AID 1109).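 Note: huh7 hepatoma cells harbouring a luciferase neomycin HCV replicon reporter; luciferase luminescence as measure of HCV replicon replication; test concentration not given here.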 Particulars: 48 h, higher = more signal.
The target of experiment [3] is Left-right determination factor 2 (Homo sapiens) (UniProt O00292). Briefly: LEFTY2 binders on small-molecule microarrays, primary screen, biochemical, small-molecule microarray, 635 nm fluorescence scan (AID 1110). Particulars: LEFTY2 binding, higher = more signal.
Experiment [4] addresses Calmodulin-1 (Homo sapiens) (UniProt P0DP23). As to the kind of experiment: CALM1 binders on microarrays, EGTA buffer, profiling panel, biochemical, small-molecule microarray, Cy5-labelled CALM1 (AID 1111).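 Note: labelled calmodulin applied in Tris saline Tween buffer holding calcium plus EGTA and DTT.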 Particulars: Cy5-CALM1 binding fluorescence, higher = more signal.
The target is the same in experiment [5]. As to the kind of experiment: calcium-bound CALM1 binders on microarrays, profiling panel, artefact control for SMM control-protein annotation, biochemical, small-molecule microarray, Cy5-labelled CALM1, plus calcium (AID 1112).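 Note: score merges spot fluorescence with signal to noise from triplicate slides.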 Particulars: Cy5-CALM1 binding fluorescence, higher = more signal.
The nature of experiment [6]: small-molecule microarray binders of probe aWnt5a, primary screen, biochemical, biotinylated probe, 635/667 nm fluorescence (AID 1113).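 Note: score merges 667 nm fluorescence intensity with signal-to-noise per printed feature.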 Particulars: higher = more signal.
Experiment [7] is described as follows: small-molecule microarray binders of probe aShh, primary screen, biochemical, biotinylated probe, 635/667 nm fluorescence (AID 1114).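 Note: probe is biotin-labelled aShh protein from a stem cell growth factor screen; measures binding of labelled protein to compounds printed on the slide; score merges feature fluorescence at 667 nm with signal-to-noise.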 Particulars: higher = more signal.
The nature of experiment [8]: small-molecule microarray binders of probe aNog, primary screen, biochemical, biotinylated probe, 635/667 nm fluorescence (AID 1115).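 Note: probe is biotinylated aNog protein used at 0.15 µg/mL for 1 h at 4 C; z-score combines 667 nm fluorescence of each spot with its signal to noise.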 Particulars: higher = more signal.
Experiment [9] addresses Torsin-1A-interacting protein 1 (Homo sapiens) (UniProt Q5JTV8). As to the kind of experiment: LAP1 binders from COS7 cell lysate, primary screen, small-molecule microarray, 635/667 nm fluorescence (AID 1116). Particulars: COS7-hLAP1 lysate binding, 635 nm fluorescence, higher = more signal.
In experiment [10] the target is Alpha-bungarotoxin (Bungarus multicinctus) (UniProt P60615). Briefly: alpha-bungarotoxin binders on microarray, profiling panel, artefact control for SMM control protein annotation, biochemical, small-molecule microarray, Alexa647 label, 635/667 nm fluorescence (AID 1117). Particulars: alpha-BTX-A647 binding fluorescence, higher = more signal.
Alpha-bungarotoxin (Bungarus multicinctus), sequence (P60615 whole entry, looked up): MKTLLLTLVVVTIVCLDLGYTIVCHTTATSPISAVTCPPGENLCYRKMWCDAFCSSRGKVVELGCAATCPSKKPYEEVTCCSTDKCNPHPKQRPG

Torsin-1A-interacting protein 1 (Homo sapiens), sequence (Q5JTV8 whole entry, looked up): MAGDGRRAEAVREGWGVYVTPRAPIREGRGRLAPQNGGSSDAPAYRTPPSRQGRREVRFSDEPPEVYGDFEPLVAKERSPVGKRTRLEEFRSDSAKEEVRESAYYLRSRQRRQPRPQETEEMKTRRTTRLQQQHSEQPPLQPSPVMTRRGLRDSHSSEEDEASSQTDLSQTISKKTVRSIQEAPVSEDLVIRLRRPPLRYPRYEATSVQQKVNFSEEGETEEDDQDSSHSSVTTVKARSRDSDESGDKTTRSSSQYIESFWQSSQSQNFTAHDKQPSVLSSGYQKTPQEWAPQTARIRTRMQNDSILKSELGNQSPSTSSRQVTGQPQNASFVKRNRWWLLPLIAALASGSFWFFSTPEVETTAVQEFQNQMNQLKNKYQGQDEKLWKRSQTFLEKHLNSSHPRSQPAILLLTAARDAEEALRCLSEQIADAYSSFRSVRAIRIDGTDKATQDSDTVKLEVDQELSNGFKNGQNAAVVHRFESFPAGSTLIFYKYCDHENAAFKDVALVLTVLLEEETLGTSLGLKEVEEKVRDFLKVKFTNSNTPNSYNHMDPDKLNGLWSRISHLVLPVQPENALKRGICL
Left-right determination factor 2 (Homo sapiens), sequence (O00292 whole entry, looked up): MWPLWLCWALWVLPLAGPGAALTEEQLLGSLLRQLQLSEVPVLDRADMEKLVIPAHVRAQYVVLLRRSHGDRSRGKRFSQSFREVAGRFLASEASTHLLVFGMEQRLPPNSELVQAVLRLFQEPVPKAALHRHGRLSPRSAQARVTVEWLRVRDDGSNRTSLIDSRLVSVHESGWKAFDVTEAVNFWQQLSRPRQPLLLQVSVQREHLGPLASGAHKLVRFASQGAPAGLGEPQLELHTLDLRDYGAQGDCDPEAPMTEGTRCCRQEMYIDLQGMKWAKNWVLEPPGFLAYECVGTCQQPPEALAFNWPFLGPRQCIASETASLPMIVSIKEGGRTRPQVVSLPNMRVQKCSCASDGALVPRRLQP

Take `Cc1cccc(/C=C/C=O)c1`: the composite z-score is 0.63 in experiment [1]; -0.478 in experiment [3]; 0.613 in experiment [4]; 0.207 in experiment [5]; -0.0944 in experiment [6]; -0.214 in experiment [7]. Besides, the composite z-score is -0.104 in [8], -0.476 in [9] and 0.549 in experiment [10]. In addition, the z-score in [2] amounted to 0.33.

For `C[n+]1ccc2ccc(O)cc2c1`, the composite z-score in experiment [1] was 0.642; in experiment [3] it was 0.92; in [4] it was -0.825; in experiment [5], -1.61; in experiment [6], -0.124; in experiment [7], -0.0804. Besides, the composite z-score in experiment [8] is -0.323; in [9], 1.62; in [10], 0.273. Besides, the z-score in experiment [2] was -0.337.

As to `C/C=C/[C@H](CCn1cc([C@H](O)c2ccccc2)nn1)[Si](C)(C)c1ccc(OC)cc1`, the composite z-score was -0.0636 in experiment [1]; -0.915 in [3]; -1.41 in experiment [4]; -1.41 in [5]; -0.233 in experiment [6]; -0.0769 in [7]. The composite z-score in experiment [8] was -0.272; in [9], -0.66; in experiment [10], -0.977. The z-score in [2] is -1.78.

For the molecule `O=C1C2C=CC(C(O)C3CC=CCC3)N(n3cnnc3)C2C(=O)N1Cc1ccccc1` (stereo not given), the composite z-score in experiment [1] was -0.318; in experiment [3] it was -0.49; in [4], -0.292; in [5], -0.92; in experiment [6], -0.154; in experiment [7], 0.0684. Further, the composite z-score stood at 0.336 in experiment [8], 0.752 in experiment [9] and 0.365 in experiment [10]. Besides, the z-score in experiment [2] is -0.151.

Consider `C[C@]1(C(=O)NCC(F)(F)F)c2ccccc2C(=O)N(Cc2cc(F)cc(C(F)(F)F)c2)[C@H]1c1ccc(CO)cc1`, for which the composite z-score is 1.05 in experiment [1]; -0.977 in [3]; 1.6 in [4]; 0.302 in experiment [5]; -0.224 in [6]; 0.0024 in experiment [7]. For the same molecule, the composite z-score in [8] is 0.452; in [9], 0.729; in [10], 0.0035. The same molecule yielded a z-score in experiment [2] of -0.906.

As to `CC(=O)NCCCC[C@@H]1NC(=O)[C@@H]2C[C@H](C(=O)NCc3ccc(F)cc3)[C@H](c3ccc(O)cc3)N2C1=O`, the composite z-score in experiment [1] was 0.0999; in [3], 0.591; in [4], 0.0633; in experiment [5], -0.72; in experiment [6], -0.103; in experiment [7], 0.785. For the same molecule, the composite z-score was -0.314 in experiment [8], 0.362 in experiment [9] and 0.346 in [10]. Further, the z-score in experiment [2] was -0.673.

For `CCCC[C@H]1OB(O)C[C@H]2C1=C(C)Cn1c(=O)n(-c3ccccc3)c(=O)n12`, the composite z-score in experiment [1] is 0.422; in [3] it was 0.648; in experiment [4] it was -0.305; in experiment [5], -0.406; in experiment [6], -0.215; in [7], -0.0035. The composite z-score in [8] is -0.426; in [9] it was 0.363; in [10] it was -0.149. The molecule further displayed a z-score in [2] of -0.759.

For the molecule `C=CCC(OC(C)=O)[C@@H]1[C@@H](N(Cc2ccc(-c3ccccc3)cc2)C(=O)c2ccc(C)cc2)c2cc(OCCCO)ccc2N1C(=O)c1ccc2ccccc2n1` (stereo not given in full), the composite z-score is -0.6 in experiment [1]; 0.755 in experiment [3]; -0.248 in experiment [4]; 0.24 in experiment [5]; -0.14 in [6]; -0.181 in experiment [7]. The figures for the composite z-score in experiment [8], in [9] and in experiment [10] were 0.496, 0.234 and -0.0983, respectively. Further, in experiment [2], the z-score was -0.41.

For the molecule `COc1ccc([Si](C)(C)[C@@H]2[C@@H](CCO)O[C@]3(C(=O)N(Cc4ccccc4)c4ccc(N(C=O)c5ccccc5)cc43)[C@H]2C)cc1`, the composite z-score was -0.736 in experiment [1]; 0.391 in experiment [3]; 0.194 in experiment [4]; 0.841 in experiment [5]; -0.117 in experiment [6]; 0.0684 in experiment [7]. The composite z-score in [8] was -0.0036; in experiment [9] it was 0.301; in experiment [10], -0.525. The same molecule came in with a z-score in experiment [2] of -4.14.

Regarding `C=C[C@@H](C)[C@@H](OC(=O)Nc1ccc(OC)cc1)c1ccc(O)c2ccccc12`, the composite z-score in [1] was 0.118; in experiment [3] it was 0.312; in experiment [4] it was -0.27; in experiment [5], -0.667; in [6], -0.152; in experiment [7], -0.223. The results for the composite z-score in experiment [8], in experiment [9] and in [10] were -0.409, -0.0999 and -0.511, respectively. In experiment [2], this molecule registered a z-score of -1.84.

`CN1C(=O)C2C=CC(C(O)c3ccccc3)N(NC(=O)OC(C)(C)C)C2C1=O` (stereo not given): the composite z-score in [1] was 1.32; in experiment [3] it was -0.474; in experiment [4] it was 0.347; in experiment [5], -0.197; in experiment [6], -0.1; in experiment [7], -0.221. For the same molecule, the results for the composite z-score in experiment [8], in experiment [9] and in [10] were 0.401, 0.452 and 0.966, respectively. Further, the z-score in experiment [2] stood at 0.316.

For `COc1ccc([Si](C)(C)[C@H]2[C@H](CC(=O)N3Cc4ccccc4C[C@H]3CO)O[C@@]3(C(=O)N(Cc4cccc(I)c4)c4ccccc43)[C@@H]2C)cc1`, the composite z-score is 0.276 in experiment [1]; 0.947 in [3]; -0.551 in experiment [4]; 1.49 in [5]; -0.124 in experiment [6]; 0.0815 in experiment [7]. For the same molecule, the composite z-score in experiment [8] was -0.1; in experiment [9], 0.225; in experiment [10] it was -0.0241. Further, the z-score in [2] was -3.8.

For `O=C1O[C@@H](c2ccccc2)[C@@H](c2ccccc2)N2[C@@H](c3ccc(O)cc3)[C@]3(C(=O)Nc4ccc(C#CCCO)cc43)[C@@H](C(=O)O)[C@H]12`, the composite z-score in experiment [1] was 0.449; in [3], -0.233; in experiment [4] it was 2.19; in experiment [5] it was 0.933; in experiment [6] it was 0.485; in [7], 0.86. The values for the composite z-score in experiment [8], in experiment [9] and in [10] were 2.63, 1.66 and 2.14, respectively. The same molecule came in with a z-score in experiment [2] of 0.386.

Consider `CC(C)C(=C=CC[C@H](O)c1ccccc1OCCO)CCO`, for which the composite z-score was 1.31 in experiment [1]; -0.378 in [3]; -0.274 in experiment [4]; 0.0647 in experiment [5]; -0.0643 in experiment [6]; 0.0639 in [7]. Besides, the composite z-score in experiment [8] is -0.0546; in experiment [9], 1.02; in experiment [10], 1.92. The z-score in [2] is -1.32.

On to `C[N+](C)(C)CCCC[C@@H]1NC(=O)[C@@H]2C[C@H](C(=O)NCCCCCCNC(=O)CS)[C@H](c3cccc(OCCO)c3)N2C1=O`, for which the composite z-score in experiment [1] was -0.568; in experiment [3], 0.382; in experiment [4], -0.485; in [5], -0.467; in [6], -0.233; in experiment [7] it was -0.0553. The composite z-score was -0.331 in experiment [8], 0.567 in [9] and 2.15 in experiment [10]. Further, the z-score in experiment [2] is -0.154.

In the case of `CCCCC(=O)N(Cc1ccccc1F)[C@@H]1CC(C(=O)NCCO)=C[C@H](Oc2c(I)cc(CO)cc2OC)[C@H]1O`, the composite z-score in [1] was 1.42; in experiment [3], 1.29; in experiment [4], 3.17; in [5], 1.4; in [6] it was 0.0004; in [7], 0.123. For the same molecule, the composite z-score was -0.083 in experiment [8], 0.994 in experiment [9] and 1.79 in experiment [10]. The same molecule registered a z-score in [2] of -1.06.

For the molecule `Cc1ccc(S(=O)(=O)N2CC(C(=O)O)=CCC2c2ccccc2)cc1` (stereo not given), the composite z-score in experiment [1] was 0.467; in experiment [3] it was -1.58; in experiment [4], 0.0207; in experiment [5] it was 0.52; in experiment [6] it was 0.173; in [7], 0.0639. In addition, the composite z-score in experiment [8] is -0.468; in experiment [9] it was 0.505; in [10], 0.277. Moreover, the z-score in experiment [2] is -0.212.

`CN1C(=O)C2C=CC(C(O)c3ccc(Br)cc3)N(Nc3ccccc3)C2C1=O` (stereo not given): the composite z-score in experiment [1] was -0.0441; in [3], -1.43; in experiment [4], -0.209; in [5] it was 0.394; in experiment [6] it was -0.124; in experiment [7], -0.178. Moreover, the composite z-score in [8] was 0.154; in experiment [9], 0.65; in [10] it was -0.292. Moreover, in experiment [2], the z-score amounted to 0.15.

For the origin of these results see PubChem BioAssay.
